Measured values from PubChem BioAssay AID1159580 (chemical genetic matrix, 2015).
Hit rate of the full screen: of about 5,500 compounds, about 2,000 (36%) were called active. Another 18% or so got no clear call; they are omitted. No stated cut-off is given here; in the data, active means normalized growth mostly below about 0.91 (no sharp cut-off); inconclusive means no clear call, values can overlap the other calls; inactive means mostly above about 0.92. This is one part of the list.

Test: chemical genetic growth profiling, strain panel (AID 1159580);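 further: tested at 20 µM; growth read once vehicle control cultures reached saturation at 30 °C; 1 = growth at the plate median or of vehicle wells; lower values mean less growth of the strain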
Conditions: S. cerevisiae deletion strains, growth OD

Measured: normalized growth

COc1cccc2c(C)cc(=O)[nH]c12
inactive: locus YAL021C, strain ccr4, hits give low values 1.01 | locus YAL026C, strain drs2, hits give low values 0.972 | locus YAL030W, strain snc1, hits give low values 0.977 | locus YBL061C, strain skt5, hits give low values 0.938 | locus YBR009C, strain hhf1, hits give low values 0.938 | locus YBR021W, strain FUR4, hits give low values 1.07 | locus YBR023C, strain chs3, hits give low values 0.928 | locus YBR171W, strain sec66, hits give low values 0.963 | locus YBR229C, strain ROT2, hits give low values 0.969 | locus YBR279W, strain paf1, hits give low values 0.987 | locus YCL011C, strain gbp2, hits give low values 0.924 | locus YCL016C, strain dcc1, hits give low values 0.949 | locus YCL029C, strain bik1, hits give low values 0.932 | locus YCL061C, strain MRC1, hits give low values 0.956 | locus YCL069W, strain vba3, hits give low values 0.98 | locus YCR088W, strain abp1, hits give low values 0.972 | locus YDL005C, strain med2, hits give low values 0.992 | locus YDL035C, strain GPR1, hits give low values 0.958 | locus YDL040C, strain nat1, hits give low values 0.972 | locus YDL074C, strain BRE1, hits give low values 0.853 | locus YDL101C, strain DUN1, hits give low values 0.941 | locus YDL134C, strain PPH21, hits give low values 0.961 | locus YDL185W, strain tfp1, hits give low values 0.933 | locus YDR001C, strain nth1, hits give low values 0.957 | locus YDR069C, strain doa4, hits give low values 0.971 | locus YDR137W, strain rgp1, hits give low values 0.847 | locus YDR159W, strain sac3, hits give low values 0.862 | locus YDR162C, strain NBP2, hits give low values 0.881 | locus YDR297W, strain sur2, hits give low values 0.974 | locus YDR318W, strain mcm21, hits give low values 0.949 | locus YDR334W, strain swr1, hits give low values 0.978 | locus YDR335W, strain msn5, hits give low values 0.941 | locus YDR388W, hits give low values 0.929 | locus YEL003W, strain gim4, hits give low values 0.971 | locus YEL037C, strain rad23, hits give low values 0.974 | locus YEL061C, strain CIN8 (second series), hits give low values 0.969 | locus YEL061C, strain CIN8, hits give low values 0.963 | locus YER015W, strain faa2, hits give low values 0.986 | locus YER016W, strain bim1, hits give low values 0.953 | locus YER110C, hits give low values 0.946 | locus YER111C, strain swi4, hits give low values 0.977 | locus YER155C, strain BEM2, hits give low values 0.946 | locus YER167W, strain BCK2, hits give low values 0.947 | locus YFR010W, strain ubp6, hits give low values 0.975 | locus YGL078C, strain dbp3, hits give low values 0.962 | locus YGL167C, strain pmr1, hits give low values 0.982 | locus YGL173C, strain kem1, hits give low values 0.962 | locus YGL227W, strain vid30, hits give low values 0.961 | locus YGL248W, strain PDE1, hits give low values 0.919 | locus YGR078C, strain PAC10, hits give low values 0.904 | locus YGR252W, strain gcn5, hits give low values 0.874 | locus YHR013C, strain ard1, hits give low values 0.848 | locus YHR027C, strain rpn1, hits give low values 0.984 | locus YHR030C, strain SLT2, hits give low values 0.945 | locus YHR079C, strain IRE1 (second series), hits give low values 0.933 | locus YHR094C, strain hxt1, hits give low values 0.953 | locus YHR129C, strain ARP1, hits give low values 0.936 | locus YIL066C, strain RNR3, hits give low values 0.929 | locus YIL073C, strain SPO22, hits give low values 0.812 | locus YIL125W, strain kgd1, hits give low values 0.96 | locus YIR030C, strain dcg1, hits give low values 0.954 | locus YJL092W, strain hpr5, hits give low values 0.972 | locus YJL095W, strain BCK1 (second series), hits give low values 0.965 | locus YJL115W, strain asf1, hits give low values 0.981 | locus YJL129C, strain trk1, hits give low values 0.966 | locus YJL134W, strain LCB3, hits give low values 0.968 | locus YJL154C, strain vps35, hits give low values 0.979 | locus YJL164C, strain tpk1, hits give low values 0.949 | locus YJL168C, strain set2, hits give low values 0.948 | locus YJL187C, strain SWE1 (second series), hits give low values 0.908 | locus YJL187C, strain SWE1, hits give low values 0.989 | locus YJR043C, strain POL32, hits give low values 0.885 | locus YKL068W, hits give low values 0.951 | locus YKL085W, strain MDH1 (second series), hits give low values 0.941 | locus YKL085W, strain MDH1, hits give low values 0.941 | locus YKL160W, strain elf1, hits give low values 0.944 | locus YKR026C, strain gcn3, hits give low values 0.972 | locus YKR091W, strain srl3, hits give low values 0.981 | locus YLL026W, hits give low values 0.952 | locus YLL041C, strain sdh2, hits give low values 0.956 | locus YLR027C, strain aat2, hits give low values 0.955 | locus YLR039C, strain RIC1, hits give low values 0.697 | locus YLR058C, strain SHM2, hits give low values 0.94 | locus YLR102C, strain apc9, hits give low values 0.942 | locus YLR221C, strain rsa3, hits give low values 0.949 | locus YLR258W, strain gsy2, hits give low values 0.941 | locus YLR262C, strain YPT6 (second series), hits give low values 0.887 | locus YLR262C, strain YPT6, hits give low values 0.732 | locus YLR268W, strain sec22, hits give low values 0.9 | locus YLR320W, strain mms22, hits give low values 0.94 | locus YLR342W, strain FKS1 (second series), hits give low values 0.838 | locus YLR342W, strain FKS1, hits give low values 0.957 | locus YLR357W, strain rsc2, hits give low values 0.974 | locus YLR370C, strain arc18, hits give low values 0.932 | locus YLR384C, strain iki3, hits give low values 0.981 | locus YML016C, strain PPZ1, hits give low values 0.958 | locus YML032C, strain rad52, hits give low values 0.948 | locus YML124C, strain tub3, hits give low values 0.952 | locus YMR058W, strain fet3, hits give low values 0.955 | locus YMR078C, strain ctf18, hits give low values 0.937 | locus YMR125W, strain sto1, hits give low values 0.959 | locus YMR129W, hits give low values 0.958 | locus YMR205C, strain PFK2, hits give low values 0.958 | locus YMR223W, strain ubp8, hits give low values 0.942 | locus YMR231W, strain pep5, hits give low values 1 | locus YMR307W, strain GAS1, hits give low values 0.974 | locus YNL067W, strain RPL9B, hits give low values 0.875 | locus YNL209W, strain ssb2, hits give low values 0.991 | locus YNL248C, strain rpa49, hits give low values 0.968 | locus YNL250W, strain rad50, hits give low values 0.925 | locus YNL271C, strain bni1, hits give low values 0.955 | locus YNL298W, strain CLA4, hits give low values 0.978 | locus YNL307C, strain MCK1, hits give low values 0.91 | locus YNL322C, strain KRE1 (second series), hits give low values 0.977 | locus YNL322C, strain KRE1, hits give low values 0.971 | locus YNR049C, strain mso1, hits give low values 0.97 | locus YNR052C, strain pop2, hits give low values 0.986 | locus YOL012C, strain htz1 1.3 | locus YOL147C, strain pex11, hits give low values 0.945 | locus YOR001W, strain rrp6, hits give low values 0.954 | locus YOR061W, strain CKA2, hits give low values 0.965 | locus YOR069W, strain VPS5, hits give low values 0.965 | locus YOR070C, strain gyp1, hits give low values 0.965 | locus YOR080W, strain dia2, hits give low values 0.983 | locus YOR083W, strain WHI5, hits give low values 0.929 | locus YOR106W, strain vam3, hits give low values 0.938 | locus YOR136W, strain idh2, hits give low values 0.951 | locus YOR144C, strain elg1, hits give low values 0.964 | locus YOR265W, strain rbl2, hits give low values 0.966 | locus YOR290C, strain snf2, hits give low values 0.891 | locus YOR316C, strain cot1, hits give low values 0.937 | locus YPL051W, strain arl3, hits give low values 0.938 | locus YPL055C, strain LGE1, hits give low values 0.775 | locus YPL078C, strain atp4, hits give low values 0.896 | locus YPL106C, strain sse1, hits give low values 0.898 | locus YPL240C, strain hsp82, hits give low values 0.959 | locus YPL241C, strain CIN2, hits give low values 0.958 | locus YPR119W, strain clb2, hits give low values 0.937 | locus YPR141C, strain kar3, hits give low values 0.953 | locus YPR163C, strain tif3, hits give low values 0.933 | locus YPR167C, strain met16, hits give low values 0.959
active: locus YBR231C, strain swc5, hits give low values 0.909 | locus YDL192W, strain arf1, hits give low values 0.887 | locus YDR101C, strain arx1, hits give low values 0.908 | locus YDR195W, strain ref2 1.15 [resistant] | locus YDR392W, strain spt3, hits give low values 0.641 | locus YDR502C, strain sam2, hits give low values 0.875 | locus YER155C, strain BEM2 (second series), hits give low values 0.786 | locus YGL086W, strain mad1, hits give low values 0.889 | locus YGL240W, strain doc1, hits give low values 0.843 | locus YGL253W, strain hxk2, hits give low values 0.891 | locus YGR135W, strain pre9, hits give low values 0.887 | locus YHR142W, strain chs7, hits give low values 0.835 | locus YHR200W, strain rpn10, hits give low values 0.919 | locus YJL095W, strain BCK1, hits give low values 0.793 | locus YJL166W, strain qcr8, hits give low values 0.891 | locus YKL009W, strain mrt4, hits give low values 0.874 | locus YKR001C, strain vps1, hits give low values 0.802 | locus YLL001W, strain dnm1, hits give low values 0.893 | locus YLR330W, strain CHS5, hits give low values 0.896 | locus YLR371W, strain rom2, hits give low values 0.89 | locus YLR418C, strain cdc73, hits give low values 0.715 | locus YML120C, strain ndi1, hits give low values 0.911 | locus YMR263W, strain SAP30, hits give low values 0.855 | locus YNL071W, strain lat1, hits give low values 0.897 | locus YNL233W, strain BNI4, hits give low values 0.827 | locus YOL006C, strain TOP1, hits give low values 0.511 | locus YOR184W, strain ser1, hits give low values 0.847 | locus YOR270C, strain vph1, hits give low values 0.714 | strain wtn01, hits give low values 0.881
